The values that follow come from PubChem BioAssay AID618 (Sanford-Burnham Center for Chemical Genomics, 2007).

Hit rate of the full screen: of about 87,000 compounds, about 540 (0.62%) were called active. How the calls were made is not given here. The sample as a whole holds a higher share of actives than the screen did. Entries with a potency or affinity are not part of this list.

This experiment is described as follows: MT1-MMP gene expression reporter suppression – cell-based, luciferase reporter, luminescence (AID 618).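 Further: actives suppress MT1-MMP promoter-driven transcription so potencies describe inhibitors.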 As to conditions: MT1-MMP promoter luciferase reporter cells.
Consider `Clc1cc(NCc2cccs2)ccc1N1CCOCC1`, for which the compound was called inactive.

Consider `CC(C)Nc1ncnc2c1cnn2-c1ccccc1`, for which the compound was classed as inactive.

As to `O=C(Nc1ccc(N2CCOCC2)cc1)c1cnsn1`, the compound was called active.

With `COc1ccc(NC(=O)CN(C2CCCCC2)S(C)(=O)=O)cc1OC`, the outcome was inactive.

As to `Cc1ccc(N=Cc2ccc(N(C)C)cc2)cc1`, the outcome was inactive.

Regarding `CC(=O)N(/N=C1\Sc2ccccc2C1=O)c1cccc(C)c1`, the compound was called inactive.

In the case of `Cc1ccc(C(=O)CC2(O)C(=O)N(Cc3ccc4c(c3)OCO4)c3ccccc32)cc1` (centres undefined), the call was inactive.

`CCCSc1nc(C)c(-c2csc(C(C#N)=C3CCCC3)n2)cc1C#N`: the compound was called inactive.

`COc1ccc(CCNC(=O)CSc2nnc(-c3ccc(F)cc3)o2)cc1OC`: the compound was called inactive.

As to `O=C(O)CSCC(=O)Nc1ccccc1`, the outcome was inactive.

On to `O=C(CCl)Nc1cc(-c2ccccc2)nn1-c1ccccc1`, for which the outcome was active.

Consider `CS(=O)(=O)Nc1ccc(C(=O)Nc2ccc3c(c2)OCCO3)cc1`, for which the result was inactive.

Turning to `CSc1ccccc1N=CC1=C(O)CC(C)(C)CC1=O`, the result was inactive.

In the case of `O=c1[nH]nc(Cc2ccc(Cl)cc2)c2ccccc12`, the compound was called inactive.

Consider `CCOc1ccc(OCc2ccc(C(=O)NCc3cccnc3)o2)cc1`, for which the compound was called inactive.

As for `Cc1nc(-c2ccc(NC(=O)c3cccs3)cc2)cs1`, the compound was called active.

`Cc1csc2nc(CSc3ccc(Cl)cc3)cn12`: the compound was called inactive.

For `Brc1ccc(-c2ncc(-c3ccccc3)cn2)cc1`, the call was inactive.

As to `Cc1csc(NC(=O)c2cc3c(s2)CCCCC3)n1`, the result was inactive.

For `CCOc1ccc(N(CC(=O)NCC2CCCO2)S(=O)(=O)c2ccc(SC)cc2)cc1` (centres undefined), the call was inactive.

Take `COc1cccc(CC2CC(=O)N(CCc3ccc4c(c3)OCO4)C2=O)c1` (centres undefined): the compound was called inactive.

`CCCN(CCC)S(=O)(=O)c1cccc(C(=O)Nc2ccc3c(c2)OCO3)c1`: the outcome was inactive.

In the case of `O=C1N(Cc2ccccc2F)c2ccccc2C12OCCCO2`, the call was inactive.

For `CN(C)CC(=O)c1c[nH]c2ccccc12`, the compound was classed as inactive.

Take `CCOc1cc(/C=N/n2cnnc2)ccc1O`: the result was inactive.

For the compound `O=C(CCCOc1ccc(Cl)cc1)N1CCCCCC1`, the result was inactive.

As for `Cc1nc2ncnn2c(N2CCC(C(=O)NCC3CCCO3)CC2)c1Cc1ccccc1` (centres undefined), the compound was called inactive.

Take `Cc1c(C(=O)OCCOC(C)C)[nH]c2c1C(=O)CC(C)(C)C2`: the result was inactive.

On to `CC(C)NC(=O)c1ccccc1NC(=O)CN(c1ccc2c(c1)OCO2)S(C)(=O)=O`, for which the call was inactive.

As to `Cc1cccc(CCNC(=O)C2CCC(=O)N2Cc2ccc(F)cc2)c1` (centres undefined), the result was inactive.

Turning to `CCCCOc1ccccc1C1NC(=O)NC(C)=C1C(=O)OCCOCC` (centres undefined), the result was inactive.

Consider `O=C(Cc1ccc(Br)cc1)OCC(=O)c1ccc2c(c1)OCCO2`, for which the outcome was inactive.

For the compound `CCOC(=O)C1=NN(c2ccc(Cl)cc2)C(c2ccccc2)CC1=O` (centres undefined), the result was inactive.

As to `CN1C(=O)c2c(sc3c2CC(C)(C)SC3)N2CCN=C12`, the compound was called inactive.

Regarding `COc1ccc(C(=O)c2ccccc2)c(O)c1`, the compound was classed as inactive.

Regarding `CCOC(=O)c1c(C)oc2c(F)c(F)c(F)c(F)c2c1=O`, the outcome was active.

For the compound `O=C(COc1ccc(Br)cc1CO)Nc1ccccc1F`, the outcome was inactive.

Consider `Cc1cccc(N=C2NN=C(c3ccc4c(c3)OCCO4)CS2)c1`, for which the compound was called inactive.

Take `COc1ccc(/C=N/n2c(N)nc3ccccc32)cc1OC`: the call was inactive.

Turning to `Cc1cc(N)n(-c2nc(-c3cccnc3)nc3ccccc23)n1`, the result was inactive.

With `N#CC1=C(N)Oc2c(ccc3cccnc23)C1c1cccnc1` (centres undefined), the compound was called inactive.

For the compound `CCOc1ccc(OCc2cccc(C(=O)N3CCOCC3)c2)cc1`, the call was active.

In the case of `CCCCOC(=O)c1ccc(NC(=O)CSc2nncn2C)cc1`, the compound was classed as active.

Take `O=c1[nH]c(CN2CCN(c3ccc([N+](=O)[O-])cc3)CC2)nc2ccsc12`: the compound was classed as inactive.

Regarding `OC(COc1ccccc1)CSc1ncn[nH]1` (centres undefined), the compound was called inactive.

Turning to `Nc1cccc(-c2nc3ccccc3s2)c1`, the compound was classed as inactive.

Turning to `CCOc1ccc(OCc2ccc(C(=O)Nc3cccc(C)n3)o2)cc1`, the compound was called inactive.

In the case of `CC1(C)CC(=O)C2=C(C1)N(CCN1CCOCC1)C1=C(C(=O)CC(C)(C)C1)C2c1cccc(F)c1`, the result was inactive.

As to `COCCn1c(SCC(=O)N2CCC(C)CC2)nc2ccccc2c1=O`, the result was inactive.

On to `CCc1nnc(NC(=O)CN2C(=O)c3ccccc3S2(=O)=O)s1`, for which the compound was classed as inactive.

For the compound `O=C(/C=C/Nc1cccc([N+](=O)[O-])c1)c1cccs1`, the compound was classed as inactive.

Regarding `Cc1nc2cc(C(=O)O)ccc2n1C1CCCCC1`, the outcome was inactive.

Take `Cc1cc(C(=O)COC(=O)C2COc3ccccc3O2)c(C)n1CC1CCCO1` (centres undefined): the compound was called inactive.

Turning to `Cc1nn2c(C(F)(F)F)cc(-c3ccc(Cl)cc3)nc2c1C(=O)N1CCOCC1`, the outcome was inactive.

Take `O=C(O)c1cccc(NC(=O)c2cccc(S(=O)(=O)N3CCCCC3)c2)c1`: the outcome was inactive.

For `CCOc1ccccc1N1CCN(C(=O)C2c3ccccc3Oc3ccccc32)CC1`, the outcome was inactive.

For the compound `Cc1ccc2c(c1)c1c3n2CCCNC3CCC1` (centres undefined), the call was inactive.

Regarding `COCCn1c(C)cc(C(=O)CSc2nnc(C)s2)c1C`, the result was active.

Turning to `Cc1nc(SCc2cccc(Oc3ccccc3)c2)n[nH]1`, the compound was classed as inactive.

Take `COc1ccc(NS(=O)(=O)c2cc(C(=O)O)ccc2C)cc1`: the compound was called inactive.

On to `CCOC(=O)c1c(C)sc2c1N(C(C)=O)c1cc(Cl)ccc1S2`, for which the call was inactive.

On to `S=C(Nc1ccccn1)c1ccccn1`, for which the outcome was inactive.

As for `CCOC(=O)c1ccc(N=CC2=C(O)CC(c3ccco3)CC2=O)cc1` (centres undefined), the call was inactive.

In the case of `COCCCNC(=O)c1ccc2c(c1)OCO2`, the result was inactive.

In the case of `COc1ccc(CC(=O)Nc2cc(C)ccn2)cc1`, the result was inactive.

With `COc1cccc(N2CCN(c3ncnc4c3[nH]c3ccc(F)cc34)CC2C)c1` (centres undefined), the compound was called active.

Turning to `Cc1ccc(-c2cn3nc(C)c(C)nc3n2)cc1`, the compound was classed as active.

Regarding `Cn1c(C(=O)N2CCCC(C(=O)NCCc3ccccc3)C2)cc2sccc21` (centres undefined), the compound was called inactive.

For the compound `COc1ccc(C2NC3=C(CCC3)C3(C#N)C(OC)(OC)N=C(N)C23C#N)cc1` (centres undefined), the compound was classed as inactive.

Consider `O=C1/C(=C\c2ccc3ccccc3c2)CCCc2ccccc21`, for which the result was inactive.

`CCN1C(c2ccc(F)cc2)=CS/C1=C(\C#N)c1nnc2n1-c1ccccc1SC2`: the call was inactive.

Consider `c1ccc(-c2noc(-c3ccccc3-c3ccccc3)n2)cc1`, for which the call was inactive.

`CC(C)Oc1ccc(C2c3c(oc4ccccc4c3=O)C(=O)N2CCCN2CCOCC2)cc1` (centres undefined): the result was inactive.

With `COc1ccc(C2C(C(C)=O)=C(O)C(=O)N2CCO)c(OC)c1` (centres undefined), the result was inactive.

As to `COCCn1c(-c2ccccc2F)n[nH]c1=S`, the call was inactive.

As for `Cc1cccc(N2CCN(C(=O)c3ccncc3)CC2)c1C`, the result was inactive.

Take `CC1=CC(C)(C)N(S(=O)(=O)c2ccc(F)cc2)c2ccccc21`: the outcome was inactive.

For `Cc1ccsc1C(=O)N1CC(=O)Nc2ccccc21`, the compound was classed as inactive.

In the case of `CCc1ccc2oc(-c3ccc(N)cc3)nc2c1`, the compound was classed as active.

In the case of `COC(=O)c1ccc(Oc2nc(C)cc(Oc3ccccc3)n2)cc1`, the compound was called inactive.

With `O=C(COc1ccc(S(=O)(=O)NC2CCCCC2)cc1)NCC1CCCO1` (centres undefined), the compound was called inactive.

For `COc1ccc(OCc2cccc(C(=O)Nc3cc(C)on3)c2)cc1`, the compound was called inactive.

For the compound `Cc1cc(C(=O)NCCCN2CCOCC2)n(-c2ccccc2)n1`, the result was inactive.

As to `Cc1ccc(NC(=O)CC(O)(C(F)(F)F)C(F)(F)F)cc1`, the result was inactive.

For the compound `N#Cc1nc(-c2ccco2)oc1N1CCN(c2cccc(Cl)c2)CC1`, the compound was classed as inactive.

For the compound `COCCn1c(CNc2ccc(F)cc2)nnc1SCC(=O)Nc1ccc(OC)cc1OC`, the compound was classed as inactive.

Regarding `CN=c1scc(C)n1/N=C/c1ccc(O)cc1O`, the call was active.

With `CCCC(C)NC(=O)C1CCN(S(=O)(=O)c2ccccc2)CC1` (centres undefined), the compound was classed as inactive.

With `Cc1ccc(CS(=O)(=O)CCC(=O)NCc2ccc3c(c2)OCO3)cc1`, the outcome was inactive.

On to `Cn1c(=N)n(CC(=O)O)c2ccccc21`, for which the outcome was inactive.

Consider `c1ccc(C2CC(c3ccccc3)n3ncnc3N2)cc1` (centres undefined), for which the compound was called inactive.

In the case of `CCc1ccc2oc(-c3cc(N)ccc3Cl)nc2c1`, the compound was classed as inactive.

`Cc1cc(N2CCCC2=O)cc(C)c1S(=O)(=O)NCCOc1ccc(C(C)(C)C)cc1`: the compound was called inactive.

Turning to `CC(C)(/C=N/O)/[N+]([O-])=C/c1ccco1`, the call was inactive.

For `Cc1cccc(-n2ncc(C#N)c2N)c1`, the call was inactive.

Turning to `O=C(CCN1CCN(c2ccccc2)CC1)Nc1ccc(Cl)cc1`, the outcome was inactive.

Consider `Oc1ccccc1-c1cc(-c2cccc(F)c2)n[nH]1`, for which the call was inactive.

For `Cc1nc2ccc3nc(NC(=O)c4ccc5c(c4)OCCO5)sc3c2s1`, the compound was classed as inactive.

`O=C(NCc1ccncc1)Nc1ccc(Cl)cc1Cl`: the compound was called inactive.

For the compound `CN1CC=C2C(C#N)=C(N)C(C#N)(C#N)[C@H](c3ccoc3)[C@H]2C1`, the call was inactive.

Turning to `CCN(CC)CC(=O)c1c[nH]c2ccccc12`, the outcome was inactive.

As to `CSc1cc(-c2ccccc2)n(Cc2ccccc2Cl)c(=O)c1C#N`, the compound was called active.

With `CCCOc1ccc(C(CC(=O)O)NC(=O)C23CC4CC(CC(C4)C2)C3)cc1` (centres undefined), the call was inactive.

Turning to `CC(CN1CCOCC1)C(=O)c1ccccc1` (centres undefined), the compound was called inactive.

`CCOc1ccc(NC(=O)CCCc2cc(-c3ccc(OCC)cc3)on2)cc1`: the compound was classed as inactive.

Regarding `O=C(CSc1nc2ccccc2c(=O)n1NC(=O)Cc1ccccc1)NCc1ccco1`, the compound was called inactive.

Consider `Cc1ccc(S(=O)(=O)NC(=O)Nc2c(C)n(C)n(-c3ccccc3)c2=O)cc1`, for which the call was inactive.

As to `C=CCn1c(SCC(=O)c2ccccc2)nnc1-c1cc2ccccc2o1`, the call was inactive.

Turning to `CCCCOC(=O)Nc1ccc(C(N)=O)cc1`, the result was inactive.

Take `COc1cccc(NC(=O)CCN2C(=O)c3ccccc3S2(=O)=O)c1`: the result was inactive.

In the case of `O=C1CCC([N+](=O)[O-])C(c2ccccc2Cl)N1` (centres undefined), the call was inactive.

In the case of `COCc1nnc(NC(=O)c2sc3ccccc3c2Cl)s1`, the compound was classed as inactive.

Consider `O=C(NCc1ccccc1)c1ccc(Oc2ccc(C(=O)NCc3ccccc3)cc2)cc1`, for which the result was inactive.

On to `O=C(O)c1ccc(COc2ccc(Cl)cc2)o1`, for which the outcome was inactive.
